# PrP UTR inh – inhibition of PrP 5' UTR reporter expression | cell-based PrP 5' UTR mRNA reporter, plate reader | inhibition, % (concentration not given with the values) | 0.35% of 340,000 active; in the data active = inhibition above about 52%; also: 0 = median of the neutral control wells
# Mtb hypoxia inh – inhibitors of hypoxia-regulated fluorescent reporter in Mycobacterium tuberculosis; 0.1% of 300,000 active; AID 1159583; M. tuberculosis hypoxia-regulated fluorescent reporter, fluorescence; fluorescence inhibition, % (no concentration beside the values); in the data active = fluorescence inhibition mostly above about 23%, no sharp cut-off; inactive = mostly below about 17%
# GDH-TPI counter-1 – GDH-TPI coupled enzyme inhibition counter-screen; AID 588335; GDH-TPI coupled enzyme counterscreen, NADH absorbance; inhibition, % at 4.8 µM; 1.2% of 360,000 active; in the data active = inhibition above about 30%;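 also: 0% = DMSO wells and 100% = wells lacking the enzyme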
# PrPC surface inh – reduces human prion protein on the cell surface | cell surface PrPC, TR-FRET read-out | inhibition, % at 13.8 µM | 0.43% of 370,000 active; in the data active = inhibition above about 24%; also: 0% = median of the test wells and 100% = reference compound wells
# Y pestis TopoI – Y. pestis Topo-I inhibition via cleavage products; Y. pestis Topo-I cleavage product accumulation, plate reader; activity, % at 10 µM; 0.064% of 360,000 active; in the data active = activity above about 50%, passing the limit was not always enough
# FBA Mtb inh – inhibits M. tuberculosis FBA enzyme | P9WQA3 | purified M. tuberculosis FBA, fluorescence read-out | inhibition, % at 1 µM | 2.3% of 360,000 active;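 also: 0% = vehicle and 100% = reference inhibitor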
# Target sequence (P9WQA3 whole entry, looked up): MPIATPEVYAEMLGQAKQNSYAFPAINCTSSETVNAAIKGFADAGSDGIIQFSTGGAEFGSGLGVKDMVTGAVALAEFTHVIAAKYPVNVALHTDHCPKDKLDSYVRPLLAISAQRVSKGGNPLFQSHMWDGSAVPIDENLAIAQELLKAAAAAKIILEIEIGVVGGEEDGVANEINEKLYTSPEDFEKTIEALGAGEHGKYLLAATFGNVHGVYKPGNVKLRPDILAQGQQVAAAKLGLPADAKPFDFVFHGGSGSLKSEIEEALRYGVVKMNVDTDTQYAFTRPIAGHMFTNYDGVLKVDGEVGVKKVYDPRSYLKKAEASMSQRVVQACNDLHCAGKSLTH
# Mtb FBA inh conf – confirmation of M. tuberculosis fructose-bisphosphate aldolase inhibitors; shares compounds with FBA Mtb inh; purified M. tuberculosis FBA, fluorescence read-out; inhibition, % at 1 µM; 78% of 5,600 active;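 also: 0% = vehicle wells and 100% = reference inhibitor wells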
# GDH-TPI counter-2 – inhibits GDH-TPI coupling enzymes, flagging Mtb FBA hits | inhibition, % at 1 µM | 81% of 5,600 active | shares compounds with FBA Mtb inh | GDH-TPI coupled enzyme counterscreen, fluorescence | AID 652141; in the data active = inhibition above about 10%
# * marks the source's active call; other numbers are inactive results; nt = no result shown; + = active, no number. The list is not random: actives were taken first. Their share in the collection is about 3.8%. Rule as the data show it, unless noted: active = inhibition above about 27%; inactive = the rest.
SMILES,PrP UTR inh,Mtb hypoxia inh,GDH-TPI counter-1,PrPC surface inh,Y pestis TopoI,FBA Mtb inh,Mtb FBA inh conf,GDH-TPI counter-2
COC(=O)c1sccc1NC(=O)CN(C)NS(=O)(=O)c1ccc(F)cc1,-17,11,6,2,-3,27*,95*,72*
O=C(NNC(=O)c1ccc2ccccc2c1O)Nc1ccc(F)cc1,-19,3,9,-2,0,37*,+,174*
CCOC(=O)C1CCCN(C(=O)c2cc3ccccc3cc2OC)C1 (stereo unspecified),-7,-5,14,1,-2,5,nt,nt
CC1CN(C(C)CO)C(=O)c2cccc(NC(=O)Nc3ccccc3)c2OC1CN(C)C(=O)Nc1ccc(C(F)(F)F)cc1 (stereo unspecified),nt,19,nt,nt,nt,nt,nt,nt
CCCn1c(N)c(N(CCOC)C(=O)COC(=O)c2ccccc2NCCO)c(=O)[nH]c1=O,-12,1,1,4,-14,90*,122*,103*
CCN1CCSc2ccc(C(=O)NCc3cccc(F)c3)cc21,-15,4,4,10,-3,49*,+,162*
CC(=O)c1ccc(-c2ccc(C(=O)NCC(c3ccco3)N(C)C)o2)cc1 (stereo unspecified),-32,9,47*,-15,-4,68*,-2,-2
N#CC1=C(O)C(c2ccccc2)n2c1nc(=O)c1ccccc12 (stereo unspecified),-15,1,14,5,7,85*,137*,129*
Cc1ccc(-n2[nH]c(=O)c3cccnc32)cc1,-13,2,22,-1,6,-3,nt,nt
N#Cc1cc2c(=O)n3ccccc3nc2n(-c2ccc(Cl)cc2)c1=O,-36,nt,2,-3,-8,49*,10,-5
C=C1C(=O)O[C@@H]2[C@H]3O[C@]3(C)CC/C=C(\C)CC[C@@H]12,-13,nt,-1,5,0,3,nt,nt
COc1ccccc1CNC(=O)c1ccccc1NS(C)(=O)=O,1,5,-7,17,2,29*,102*,80*
Cc1ccccc1N1C(N)=NC(N)=NC1(C)C,-13,nt,7,-5,2,76*,+,+
CCC(=O)N(C)CCc1cc2c(c(OC)c1C=NNc1ccc(C(=O)O)cc1)OCO2,nt,11,nt,nt,nt,nt,nt,nt
CCCCn1nc(C(=O)N(C)C2CCCCC2)c2ccccc2c1=O,-14,8,-5,2,13,-1,nt,nt
COc1ccc(S(=O)(=O)Nc2nc3c(s2)CCCC3)cc1,-7,12,2,4,4,56*,86*,68*
C=CCOc1c(Br)cc(C2C3=C(CCCC3=O)N(C)C3=C2C(=O)CCC3)cc1OCC,-14,-3,14,-11,10,58*,58*,41*
CCN1C(=O)C2C(c3ccc(-c4ccc(OC)cc4)cc3)N[C@@](Cc3ccccc3)(C(=O)OC)C2C1=O (stereo partly specified),nt,4,nt,nt,nt,nt,nt,nt
Cc1cc(OC(C)C(=O)NCCN2CCOCC2)c2c(C)cc(=O)oc2c1 (stereo unspecified),0,1,-3,-7,-8,33*,76*,64*
CCN(CC)c1ccc(C=NNC(=O)c2ccco2)c(O)c1,nt,14,nt,nt,nt,nt,nt,nt
CCOC(=O)C1CC(c2ccccc2)=NN1c1ccccc1 (stereo unspecified),nt,nt,23,-13,12,72*,35*,28*
Nn1c(SCC(=O)Nc2ccc3c(c2)OCO3)nnc1-c1ccccc1,-45,4,-8,2,6,-1,nt,nt
CC(=O)N1CCN(C(=O)c2cc(-c3cccc4ccccc34)nc3ccccc23)CC1,-10,3,6,-5,25,6,nt,nt
COC(=O)C1=CN(Cc2ccc(OC)cc2)C=C(C(=O)OC)C1c1cc(OC)c(OC)c(OC)c1,-14,5,1,nt,20,48*,88*,64*
CCO[C@@H]1c2c(ccc3ccc(=O)oc23)OC(C)(C)[C@@H]1O,-19,8,20,-1,4,57*,56*,40*
COc1cc(C=NNC(=O)c2cccnc2)ccc1OS(=O)(=O)c1ccc(F)cc1,nt,14,nt,nt,nt,nt,nt,nt
NN=C(Cc1cscn1)c1ccc(O)cc1O,nt,3,nt,nt,nt,nt,nt,nt
COc1ccc(CN2CCCCC2C)c(C)c1C (stereo unspecified),-25,8,-5,-1,6,-2,nt,nt
